Columns and labels:
Assay in all cases: SPOT peptide array binding signal intensity (averaged, normalized) (arbitrary units (background-subtracted, floor 0; scale differs between SH3 domains)); higher = stronger binding of the SH3 domain to the peptide
AgAbp1 = biological target: AgAbp1
Procedure, shortened: (§1)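 Cellulose membranes carried synthetic 15-mer peptides with cysteines swapped for serines. These were incubated overnight at 4°C with 10 μg/ml of GST-fused SH3 domains from four yeast species in TBS-based blocking buffer. Binding signal, detected with anti-GST antibody and quantified in Genespotter, is the normalized, background-subtracted spot intensity averaged over replicates, in arbitrary units specific to each domain.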

AgBbc1 = biological target: AgBbc1
Procedure, shortened: as §1

AgBem1-D1 = biological target: AgBem1-D1
Procedure, shortened: as §1

AgBzz1-D1 = biological target: AgBzz1-D1
Procedure, shortened: as §1

AgBzz1-D2 = biological target: AgBzz1-D2
Procedure, shortened: as §1

AgCyk3 = biological target: AgCyk3
Procedure, shortened: as §1

AgFus1 = biological target: AgFus1
Procedure, shortened: as §1

AgHof1 = biological target: AgHof1
Procedure, shortened: as §1

AgHse1 = biological target: AgHse1
Procedure, shortened: as §1

AgLsb1 = biological target: AgLsb1
Procedure, shortened: as §1

AgLsb4 = biological target: AgLsb4
Procedure, shortened: as §1

AgMyo5 = biological target: AgMyo5
Procedure, shortened: as §1

AgNbp2 = biological target: AgNbp2
Procedure, shortened: as §1

AgRvs167 = biological target: AgRvs167
Procedure, shortened: as §1

AgSho1 = biological target: AgSho1
Procedure, shortened: as §1

AgSla1-D1-D2 = biological target: AgSla1-D1-D2
Procedure, shortened: as §1

AgSla1-D3 = biological target: AgSla1-D3
Procedure, shortened: as §1

CaAbp1-D1 = biological target: CaAbp1-D1
Procedure, shortened: as §1

CaAbp1-D2 = biological target: CaAbp1-D2
Procedure, shortened: as §1

CaBbc1 = biological target: CaBbc1
Procedure, shortened: as §1

CaBem1-D1 = biological target: CaBem1-D1
Procedure, shortened: as §1

CaBzz1-D1 = biological target: CaBzz1-D1
Procedure, shortened: as §1

CaBzz1-D2 = biological target: CaBzz1-D2
Procedure, shortened: as §1

CaCyk3 = biological target: CaCyk3
Procedure, shortened: as §1

CaFus1 = biological target: CaFus1
Procedure, shortened: as §1

CaHof1 = biological target: CaHof1
Procedure, shortened: as §1

CaHse1 = biological target: CaHse1
Procedure, shortened: as §1

CaLsb1 = biological target: CaLsb1
Procedure, shortened: as §1

CaLsb4 = biological target: CaLsb4
Procedure, shortened: as §1

CaMyo5 = biological target: CaMyo5
Procedure, shortened: as §1

CaNbp2 = biological target: CaNbp2
Procedure, shortened: as §1

CaRvs167 = biological target: CaRvs167
Procedure, shortened: as §1

CaRvs167-3 = biological target: CaRvs167-3
Procedure, shortened: as §1

CaSho1 = biological target: CaSho1
Procedure, shortened: as §1

CaSla1-D1-D2 = biological target: CaSla1-D1-D2
Procedure, shortened: as §1

CaSla1-D3 = biological target: CaSla1-D3
Procedure, shortened: as §1

ScAbp1 = biological target: ScAbp1
Procedure, shortened: as §1

ScBbc1 = biological target: ScBbc1
Procedure, shortened: as §1

ScBem1-D1 = biological target: ScBem1-D1
Procedure, shortened: as §1

ScBzz1-D1 = biological target: ScBzz1-D1
Procedure, shortened: as §1

ScBzz1-D2 = biological target: ScBzz1-D2
Procedure, shortened: as §1

ScCyk3 = biological target: ScCyk3
Procedure, shortened: as §1

ScFus1 = biological target: ScFus1
Procedure, shortened: as §1

ScHof1 = biological target: ScHof1
Procedure, shortened: as §1

ScHse1 = biological target: ScHse1
Procedure, shortened: as §1

ScLsb1 = biological target: ScLsb1
Procedure, shortened: as §1

ScLsb2 = biological target: ScLsb2
Procedure, shortened: as §1

ScLsb3 = biological target: ScLsb3
Procedure, shortened: as §1

ScLsb4 = biological target: ScLsb4
Procedure, shortened: as §1

ScMyo3 = biological target: ScMyo3
Procedure, shortened: as §1

ScMyo5 = biological target: ScMyo5
Procedure, shortened: as §1

ScNbp2 = biological target: ScNbp2
Procedure, shortened: as §1

ScPex13 = biological target: ScPex13
Procedure, shortened: as §1

ScRvs167 = biological target: ScRvs167
Procedure, shortened: as §1

ScSho1 = biological target: ScSho1
Procedure, shortened: as §1

ScSla1-D1-D2 = biological target: ScSla1-D1-D2
Procedure, shortened: as §1

ScSla1-D3 = biological target: ScSla1-D3
Procedure, shortened: as §1

SpAbp1-D1 = biological target: SpAbp1-D1
Procedure, shortened: as §1

SpBbc1 = biological target: SpBbc1
Procedure, shortened: as §1

SpBzz1-D1 = biological target: SpBzz1-D1
Procedure, shortened: as §1

SpBzz1-D2 = biological target: SpBzz1-D2
Procedure, shortened: as §1

SpCyk3 = biological target: SpCyk3
Procedure, shortened: as §1

SpHof1 = biological target: SpHof1
Procedure, shortened: as §1

SpHof1-2 = biological target: SpHof1-2
Procedure, shortened: as §1

SpHof1-3 = biological target: SpHof1-3
Procedure, shortened: as §1

SpHse1 = biological target: SpHse1
Procedure, shortened: as §1

SpLsb1 = biological target: SpLsb1
Procedure, shortened: as §1

SpLsb4 = biological target: SpLsb4
Procedure, shortened: as §1

SpMyo1 = biological target: SpMyo1
Procedure, shortened: as §1

SpNbp2 = biological target: SpNbp2
Procedure, shortened: as §1

SpPex13 = biological target: SpPex13
Procedure, shortened: as §1

SpRvs167 = biological target: SpRvs167
Procedure, shortened: as §1

SpSla1-D1-D2 = biological target: SpSla1-D1-D2
Procedure, shortened: as §1

SpSla1-D3 = biological target: SpSla1-D3
Procedure, shortened: as §1

IHTRRPSSTSQYLIR was tested, and the “SPOT peptide array binding signal intensity” value (AgAbp1) was 235, the “SPOT peptide array binding signal intensity” value (AgBbc1) was 354 and the “SPOT peptide array binding signal intensity” value (AgBem1-D1) was 254. The “SPOT peptide array binding signal intensity” value (AgBzz1-D1) was 73.5, the “SPOT peptide array binding signal intensity” value (AgBzz1-D2) was 58.5 and the “SPOT peptide array binding signal intensity” value (AgCyk3) was 4. For the same binder, the “SPOT peptide array binding signal intensity” value (AgFus1) was 406, the “SPOT peptide array binding signal intensity” value (AgHof1) was 44.2 and the “SPOT peptide array binding signal intensity” value (AgHse1) was 202. The “SPOT peptide array binding signal intensity” value (AgLsb1) was 242, the “SPOT peptide array binding signal intensity” value (AgLsb4) was 32 and the “SPOT peptide array binding signal intensity” value (AgMyo5) was 194. The “SPOT peptide array binding signal intensity” value (AgNbp2) was 106, the “SPOT peptide array binding signal intensity” value (AgRvs167) was 1.33 and the “SPOT peptide array binding signal intensity” value (AgSho1) was 22.5. The “SPOT peptide array binding signal intensity” value (AgSla1-D1-D2) was 44, the “SPOT peptide array binding signal intensity” value (AgSla1-D3) was 11.8 and the “SPOT peptide array binding signal intensity” value (CaAbp1-D1) was 732. For the same binder, the “SPOT peptide array binding signal intensity” value (CaAbp1-D2) was 571, the “SPOT peptide array binding signal intensity” value (CaBbc1) was 415 and the “SPOT peptide array binding signal intensity” value (CaBem1-D1) was 43. For the same binder, the “SPOT peptide array binding signal intensity” value (CaBzz1-D1) was 249, the “SPOT peptide array binding signal intensity” value (CaBzz1-D2) was 267 and the “SPOT peptide array binding signal intensity” value (CaCyk3) was 17. The “SPOT peptide array binding signal intensity” value (CaFus1) was 699, the “SPOT peptide array binding signal intensity” value (CaHof1) was 0.5 and the “SPOT peptide array binding signal intensity” value (CaHse1) was 110. The “SPOT peptide array binding signal intensity” value (CaLsb1) was 22, the “SPOT peptide array binding signal intensity” value (CaLsb4) was 150 and the “SPOT peptide array binding signal intensity” value (CaMyo5) was 208. The “SPOT peptide array binding signal intensity” value (CaNbp2) was 94.5, the “SPOT peptide array binding signal intensity” value (CaRvs167) was 19.7 and the “SPOT peptide array binding signal intensity” value (CaRvs167-3) was 69.5. The “SPOT peptide array binding signal intensity” value (CaSho1) was 369, the “SPOT peptide array binding signal intensity” value (CaSla1-D1-D2) was 126 and the “SPOT peptide array binding signal intensity” value (CaSla1-D3) was 15.8. The “SPOT peptide array binding signal intensity” value (ScAbp1) was 97.5, the “SPOT peptide array binding signal intensity” value (ScBbc1) was 144 and the “SPOT peptide array binding signal intensity” value (ScBem1-D1) was 40.5. The “SPOT peptide array binding signal intensity” value (ScBzz1-D1) was 50, the “SPOT peptide array binding signal intensity” value (ScBzz1-D2) was 50.5 and the “SPOT peptide array binding signal intensity” value (ScCyk3) was 35. The “SPOT peptide array binding signal intensity” value (ScFus1) was 593, the “SPOT peptide array binding signal intensity” value (ScHof1) was 1 and the “SPOT peptide array binding signal intensity” value (ScHse1) was 465. For the same binder, the “SPOT peptide array binding signal intensity” value (ScLsb1) was 3, the “SPOT peptide array binding signal intensity” value (ScLsb2) was 162 and the “SPOT peptide array binding signal intensity” value (ScLsb3) was 158. The “SPOT peptide array binding signal intensity” value (ScLsb4) was 6.5, the “SPOT peptide array binding signal intensity” value (ScMyo3) was 82 and the “SPOT peptide array binding signal intensity” value (ScMyo5) was 243. For the same binder, the “SPOT peptide array binding signal intensity” value (ScNbp2) was 267, the “SPOT peptide array binding signal intensity” value (ScPex13) was 10.8 and the “SPOT peptide array binding signal intensity” value (ScRvs167) was 19.8. The “SPOT peptide array binding signal intensity” value (ScSho1) was 585, the “SPOT peptide array binding signal intensity” value (ScSla1-D1-D2) was 172 and the “SPOT peptide array binding signal intensity” value (ScSla1-D3) was 14.5. For the same binder, the “SPOT peptide array binding signal intensity” value (SpAbp1-D1) was 826, the “SPOT peptide array binding signal intensity” value (SpBbc1) was 60 and the “SPOT peptide array binding signal intensity” value (SpBzz1-D1) was 632. For the same binder, the “SPOT peptide array binding signal intensity” value (SpBzz1-D2) was 6.5, the “SPOT peptide array binding signal intensity” value (SpCyk3) was 10 and the “SPOT peptide array binding signal intensity” value (SpHof1) was 51. The “SPOT peptide array binding signal intensity” value (SpHof1-2) was 10.5, the “SPOT peptide array binding signal intensity” value (SpHof1-3) was 669 and the “SPOT peptide array binding signal intensity” value (SpHse1) was 352. For the same binder, the “SPOT peptide array binding signal intensity” value (SpLsb1) was 292, the “SPOT peptide array binding signal intensity” value (SpLsb4) was 138 and the “SPOT peptide array binding signal intensity” value (SpMyo1) was 138. For the same binder, the “SPOT peptide array binding signal intensity” value (SpNbp2) was 96.5, the “SPOT peptide array binding signal intensity” value (SpPex13) was 10 and the “SPOT peptide array binding signal intensity” value (SpRvs167) was 31.3. For the same binder, the “SPOT peptide array binding signal intensity” value (SpSla1-D1-D2) was 2 and the “SPOT peptide array binding signal intensity” value (SpSla1-D3) was 6.

KNPRRQLQIPRQQPS was tested, and the “SPOT peptide array binding signal intensity” value (SpBzz1-D2) was 0.5, the “SPOT peptide array binding signal intensity” value (SpCyk3) was 1 and the “SPOT peptide array binding signal intensity” value (SpHof1) was 126. The “SPOT peptide array binding signal intensity” value (SpHof1-2) was 11.5, the “SPOT peptide array binding signal intensity” value (SpHof1-3) was 266 and the “SPOT peptide array binding signal intensity” value (SpHse1) was 260. The “SPOT peptide array binding signal intensity” value (SpLsb1) was 54.2, the “SPOT peptide array binding signal intensity” value (SpLsb4) was 129 and the “SPOT peptide array binding signal intensity” value (SpMyo1) was 2. For the same binder, the “SPOT peptide array binding signal intensity” value (SpNbp2) was 53, the “SPOT peptide array binding signal intensity” value (SpPex13) was 5 and the “SPOT peptide array binding signal intensity” value (SpRvs167) was 16.7. The “SPOT peptide array binding signal intensity” value (SpSla1-D1-D2) was 3.5 and the “SPOT peptide array binding signal intensity” value (SpSla1-D3) was 2.

— the supplement of paper PMC4466140
